In PubChem BioAssay (NCI):
About 83,000 compounds went through this panel and 20% of them were active in at least one assay; those are over-represented in the sample as a whole.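 48-hour exposure, single concentration, 96-well plates; percent growth endpoint where 0 means no net growth. Active: below 10.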 Calls of active or inactive are those of the source.

What was measured:
Experiment in all cases: NCI-60 one-dose screen, 48 h (100 = growth as untreated, 0 = no growth, -100 = all killed)
Conditions in all cases: 10 µM unless noted
[1] = tested on: HCT-15 colon
[2] = tested on: HT29 colon
[3] = tested on: SNB-75 CNS
[4] = tested on: SNB-19 CNS
[5] = tested on: U251 CNS
[6] = tested on: PC-3 prostate
[7] = tested on: SK-MEL-5 melanoma
[8] = tested on: UACC-62 melanoma
[9] = tested on: LOX IMVI melanoma
[10] = tested on: SK-MEL-28 melanoma
[11] = tested on: SK-MEL-2 melanoma
[12] = tested on: EKVX NSCLC
[13] = tested on: SN12C renal
[14] = tested on: UO-31 renal
[15] = tested on: TK-10 renal
[16] = tested on: ACHN renal
[17] = tested on: CAKI-1 renal
[18] = tested on: A498 renal
[19] = tested on: CCRF-CEM leukemia
[20] = tested on: MOLT-4 leukemia

Measured: growth

CCOC(=O)C#Cc1c(C(=O)OCC)nnn1[C@@H]1O[C@H](COC(C)=O)[C@@H](OC(C)=O)[C@H]1OC(C)=O
inactive: [1] 44% | [2] 88.9% | [3] 95.5% | [4] 93% | [5] 100% | [6] 102% | [7] 96.6% | [8] 93.1% | [9] 85.8% | [10] 107% | [11] 95.8% | [12] 103% | [13] 88.5% | [14] 65% | [15] 62.3% | [16] 53.2% | [18] 102% | [19] 48.3%
active: [17] 4.56%

CCOC(=O)C1OC2(CCCC2)OC1C(=O)OCC (configuration not stated)
inactive: [1] 106% | [2] 99.2% | [3] 104% | [4] 99.3% | [5] 109% | [6] 97.6% | [7] 101% | [8] 96.7% | [9] 102% | [10] 122% | [11] 94.9% | [12] 108% | [13] 101% | [14] 83% | [15] 102% | [16] 109% | [17] 102% | [18] 107% | [19] 86.3%

C=C(C)[C@@H]1CC[C@]2(C(=O)NS(=O)(=O)c3ccccc3)CC[C@]3(C)[C@H](CC[C@@H]4[C@@]5(C)CC[C@H](OC(=O)NS(=O)(=O)c6ccccc6)C(C)(C)[C@@H]5CC[C@]43C)[C@@H]12
inactive: [2] 20.8% | [3] 45.3% | [4] 14.4% | [5] 13% | [12] 27.5% | [13] 13% | [15] 24% | [16] 14.6% | [17] 24.8%
active: [1] 5.41% | [6] 7.83% | [7] -24.6% | [8] -83.1% | [9] 4.7% | [10] -16.3% | [11] -6.1% | [14] 8.04% | [18] -2.66%

COc1cnc2c(c1)C(=O)c1c-2n(CCCN2CCN(C)CC2)c(=O)c2cc(Cl)ccc12
active: [2] -60.6% | [8] -49% | [10] -53.8% | [18] -4.26% | [19] -14.6%
inactive: [1] 41.8% | [3] 38.7% | [4] 46.3% | [5] 45.4% | [6] 40.5% | [7] 65.4% | [9] 38.2% | [11] 32.3% | [12] 51.5% | [13] 43% | [14] 40.1% | [15] 48.5% | [16] 18.4% | [17] 45.3%

CC(C)(C)c1ccc(C(=O)Nc2sc3cc(O)ccc3c2C(N)=O)cc1
inactive: [1] 43.9% | [2] 23.8% | [3] 95.9% | [4] 94.1% | [5] 77.5% | [6] 79.2% | [7] 96.6% | [8] 104% | [9] 23.3% | [10] 87.5% | [11] 114% | [12] 94.6% | [13] 78% | [14] 65.6% | [15] 133% | [16] 74.1% | [17] 77.3% | [18] 107% | [19] 50%

CCN(CC)CCNC(=O)n1cc(-c2ccncc2)c(-c2cc(Cl)cc(OC)c2)n1
inactive: [1] 86% | [2] 31.3% | [3] 48% | [4] 76.5% | [5] 75.4% | [6] 79.8% | [7] 84.8% | [8] 70.3% | [9] 78.7% | [10] 91.3% | [11] 92.3% | [12] 43.4% | [13] 70.2% | [14] 43.8% | [15] 30.1% | [16] 57.1% | [17] 68.1% | [18] 63.7% | [19] 83.3%

CCOC(=O)C1=C(C)NC(=S)NC1c1ccccc1 (configuration not stated)
inactive: [1] 104% | [2] 110% | [3] 82.6% | [4] 104% | [5] 105% | [6] 115% | [7] 103% | [8] 95.6% | [9] 101% | [10] 112% | [11] 113% | [12] 97.6% | [13] 103% | [14] 76.4% | [15] 104% | [16] 99.6% | [17] 87.5% | [18] 86.3% | [19] 109%

Nc1c(N)c2ccccc2c2ccccc12
inactive: [1] 111% | [2] 108% | [3] 84.8% | [4] 104% | [5] 106% | [6] 89.5% | [7] 107% | [8] 95% | [9] 101% | [10] 110% | [11] 106% | [12] 92.6% | [13] 99.5% | [14] 69.1% | [15] 119% | [16] 111% | [17] 89% | [18] 113% | [19] 104% | [20] 100%

CC(C)c1nc2ccccc2n1CC(=O)N/N=C/c1cccc(O)c1
inactive: [1] 104% | [2] 104% | [3] 94.1% | [4] 91.8% | [5] 103% | [6] 87.9% | [7] 100% | [8] 86.3% | [9] 99.6% | [10] 97.2% | [11] 107% | [12] 105% | [13] 94.1% | [14] 80.2% | [15] 93.5% | [16] 95.7% | [17] 101% | [18] 88% | [19] 94.9% | [20] 91.9%

COc1cnc2c(c1)C(=O)c1c-2n(CCCNC(C)C)c(=O)c2cc(Cl)ccc12
inactive: [3] 10.4% | [11] 70.2% | [13] 17.3% | [17] 28.8%
active: [1] -47.2% | [2] -90.6% | [4] -23.2% | [5] -86.6% | [6] -51.7% | [7] -81.3% | [8] -62.8% | [9] -88.1% | [10] -89.7% | [12] -32.7% | [14] -81.7% | [15] -89.1% | [16] -100% | [18] -2.79% | [19] -41.1% | [20] -47%

COc1ccc(C(=O)C(CN(C)C)c2ccc(OC)cc2)cc1 (configuration not stated)
active: [19] 3.8%
inactive: [1] 30.4% | [2] 13.2% | [3] 64.7% | [4] 90.7% | [5] 69.2% | [6] 39.1% | [7] 95.5% | [8] 32.1% | [9] 31.3% | [10] 79% | [11] 75.1% | [12] 90.7% | [13] 62.5% | [14] 67.9% | [15] 52% | [16] 54.1% | [17] 73.9% | [18] 64.4% | [20] 52.9%

CSc1nc(N)c2[nH]c(-c3cc4ccccc4[nH]c3=O)nc2n1
inactive: [1] 64.8% | [2] 94.2% | [3] 113% | [4] 109% | [5] 84.7% | [6] 78.7% | [7] 100% | [8] 83.4% | [9] 69.9% | [10] 116% | [11] 74.2% | [12] 103% | [13] 85.1% | [14] 57.3% | [15] 106% | [16] 61.1% | [17] 68.9% | [18] 92.4% | [19] 91.6% | [20] 79.8%

O=C(O/C(=C/c1ccccc1)C(F)(F)F)c1ccccc1
inactive: [1] 114% | [2] 110% | [3] 92.7% | [4] 110% | [5] 102% | [6] 104% | [7] 102% | [8] 100% | [9] 99.1% | [10] 116% | [11] 103% | [12] 103% | [13] 99.3% | [14] 102% | [15] 103% | [16] 110% | [17] 99% | [18] 88.7% | [19] 106%
active: [20] 7.51%

CN1C(=O)N(C)C2C1NN=c1s/c(=C\c3ccc(C(F)(F)F)cc3)c(=O)n12 (configuration not stated)
active: [2] 9.64% | [3] 7.43% | [7] 4.36%
inactive: [1] 24.2% | [4] 30% | [5] 21.6% | [6] 18.8% | [8] 26.7% | [9] 36.6% | [10] 60.4% | [11] 47.7% | [12] 45.2% | [13] 41.2% | [14] 49.6% | [15] 55.5% | [16] 44.6% | [17] 29.6% | [18] 18.4% | [19] 11.7% | [20] 37.2%

N/C(=C\C(=O)n1nc(-c2ccccc2)cc1N)c1ccccc1
active: [11] -16.7%
inactive: [1] 33.5% | [2] 23.8% | [3] 29.9% | [4] 66.6% | [5] 36.7% | [6] 22.6% | [7] 32.2% | [8] 36.9% | [9] 51.4% | [10] 42.2% | [12] 69.5% | [13] 62.1% | [14] 38.2% | [15] 101% | [16] 63.7% | [17] 65.3% | [18] 67.8% | [19] 40.1% | [20] 43%

CN1CCCN(CCNc2nccc(-c3c(-c4cccc(O)c4)nc4sccn34)n2)S1(=O)=O
inactive: [1] 33.7% | [2] 38.7% | [3] 12.9% | [4] 99.4% | [5] 56.6% | [6] 30.3% | [7] 37.7% | [9] 14.2% | [10] 18.1% | [11] 22.1% | [12] 84.9% | [13] 38.1% | [14] 25.2% | [15] 92.4% | [16] 22.9% | [18] 58.8% | [19] 31.3% | [20] 37.8%
active: [8] -12.6% | [17] -25%
